Values joined by “and” are separate entries in the source; they are usually repeats but may differ in a detail not shown here. Identical values can stand only once. Compounds without any hit were thinned out: in the full panel of roughly 79,000, 15% have a hit. A structure can be active in one record and inactive in another. Active and inactive are the calls of the source. Rule as the data show it: active = growth inhibition above about 70%; inactive = the rest.

The source of these data is PubChem BioAssay (NCI).

Test [1] in a line: NCI Yeast Anticancer Drug Screen. Data for the rad50 strain (AID 155).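 Also: 0% = growth of vehicle-only cultures of the same strain.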 To be noted: S. cerevisiae rad50 strain growth inhibition, stronger effect = higher value. The method, boiled down:
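Relative growth inhibition (compound vs vehicle) was measured in yeast with a defined repair-gene alteration.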

Test [2] can be described thus: NCI Yeast Anticancer Drug Screen. Data for the mec2-1 strain (AID 157). The settings on record: S. cerevisiae mec2-1 strain, stronger effect = higher value. The method, boiled down:
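Cells of the genetically defined mec2-1 yeast strain are incubated with test compound. Inhibition of growth is calculated against vehicle-treated controls.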

Test [3] is described as follows: NCI Yeast Anticancer Drug Screen. Data for the sgs1 mgt1 strain (AID 161).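 Also: 0% = growth of cultures given vehicle only.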 The settings on record: S. cerevisiae sgs1 mgt1 strain, stronger effect = higher value. The procedure, abridged: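 Genetically altered yeast, compound exposure, growth inhibition relative to vehicle.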
The nature of test [4]: NCI Yeast Anticancer Drug Screen. Data for the cln2 rad14 strain (AID 165).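 Also: 0% = growth equal to vehicle treated cultures.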 To be noted: S. cerevisiae cln2 rad14 strain, stronger effect = higher value. The method, boiled down: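 The screen exposed genetically defined yeast (cln2 rad14) to test compounds and scored growth inhibition relative to vehicle-treated controls.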
A short description of test [5]: NCI Yeast Anticancer Drug Screen. Data for the bub3 strain (AID 167). The settings on record: S. cerevisiae bub3 mutant strain, stronger effect = higher value. The procedure, abridged: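 Screening used yeast with an engineered genetic alteration affecting cell cycle control. Compound-exposed cultures were compared with vehicle cultures, and reduced growth was taken as inhibition.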

Test [6] is described as follows: NCI Yeast Anticancer Drug Screen. Data for the mlh1 rad18 strain (AID 175). To be noted: S. cerevisiae mlh1 rad18 strain growth inhibition, stronger effect = higher value. The procedure, abridged: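 Compound-treated yeast growth, normalised to vehicle controls. Strain bears defined DNA repair mutations.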
Setting [7] is: at 5.0 µM (retest, dose inferred, filed as 0.5).
The mark [8] stands for this setting: at 50.0 µM (retest, dose inferred, filed as 5.0).

For the compound `CC(=O)c1ccc2ccc3ccc(O)cc3c2c1`, the growth inhibition in test [1] (setting [7]) is 1% (inactive); in test [1] (setting [8]), 97% (active); in test [1] (at 50.0 µM), 88.5% (active); in test [2] (setting [7]), 11% (inactive); in test [2] (setting [8]), 97% (active); in test [2] (at 50.0 µM), 80.5% (active). Moreover, the growth inhibition in test [3] (setting [7]) is 2% (inactive); in test [3] (setting [8]) it was 96% (active); in test [3] (at 50.0 µM), 82.2% (active); in test [4] (setting [7]), -5% (inactive); in test [4] (setting [8]), 97% (active); in test [4] (at 50.0 µM) it was 72.8% (active). The growth inhibition is -27% (inactive) in test [5] (setting [7]); 98% (active) in test [5] (setting [8]); 90.2% (active) in test [5] (at 50.0 µM); 6% (inactive) in test [6] (setting [7]); 97% (active) in test [6] (setting [8]); 89.2% (active) in test [6] (at 50.0 µM).

As to `CCCC(C)NCCOC(=O)C(c1ccccc1)C1CCCCC1` (stereo unspecified), the growth inhibition in test [1] (setting [7]) was -11% (inactive); in test [1] (setting [8]) it was 49% (inactive); in test [1] (at 50.0 µM), 85.6% (active); in test [2] (setting [7]), 3% (inactive); in test [2] (setting [8]), 36% (inactive); in test [2] (at 50.0 µM) it was 14.2% (inactive). Besides, the growth inhibition was -3% (inactive) in test [3] (setting [7]); 60% (inactive) in test [3] (setting [8]); 85.5% (active) in test [3] (at 50.0 µM); -2% (inactive) in test [4] (setting [7]); 36% (inactive) in test [4] (setting [8]); 34.3% (inactive) in test [4] (at 50.0 µM). Also, the growth inhibition in test [5] (setting [7]) was 0% (inactive); in test [5] (setting [8]), 49% (inactive); in test [5] (at 50.0 µM) it was 57.5% (inactive); in test [6] (setting [7]) it was 1% (inactive); in test [6] (setting [8]) it was 61% (inactive); in test [6] (at 50.0 µM), 73.2% (active).

As for `CCN(CC)CCNc1n[n+]([O-])c2cc([N+](=O)[O-])ccc2[n+]1[O-]`, the growth inhibition in test [1] (setting [7]) was 31% (inactive); in test [1] (setting [8]), 88% (active); in test [1] (at 50.0 µM) it was 80.5% (active) and 79% (active); in test [2] (setting [7]), 5% (inactive); in test [2] (setting [8]) it was 48% (inactive); in test [2] (at 50.0 µM), 58.8% (inactive) and 52.6% (inactive). Also, the growth inhibition in test [3] (setting [7]) was 16% (inactive); in test [3] (setting [8]), 76% (active); in test [3] (at 50.0 µM), 73.5% (active) and 71% (active); in test [4] (setting [7]), 32% (inactive); in test [4] (setting [8]) it was 63% (inactive); in test [4] (at 50.0 µM), 48% (inactive) and 41% (inactive). The growth inhibition in test [5] (setting [7]) was -7% (inactive); in test [5] (setting [8]), 67% (inactive); in test [5] (at 50.0 µM) it was 43.7% (inactive) and 45.1% (inactive); in test [6] (setting [7]), 24% (inactive); in test [6] (setting [8]) it was 85% (active); in test [6] (at 50.0 µM), 79.3% (active) and 80.5% (active).

On to `O=[N+]([O-])C1=C(c2ccccc2)SC=C(c2ccccc2)S1`, for which the growth inhibition in test [1] (setting [7]) was 6% (inactive) and -1% (inactive); in test [1] (setting [8]), 13% (inactive) and -6% (inactive); in test [1] (at 50.0 µM), 24% (inactive) and 71.5% (active); in test [2] (setting [7]), -6% (inactive) and 10% (inactive); in test [2] (setting [8]) it was -3% (inactive) and 1% (inactive); in test [2] (at 50.0 µM), 13.4% (inactive) and 82.9% (active). Also, the growth inhibition is 3% (inactive) and 22% (inactive) in test [3] (setting [7]); -1% (inactive) and -5% (inactive) in test [3] (setting [8]); 31.6% (inactive) and 84.7% (active) in test [3] (at 50.0 µM); 18% (inactive) and 1% (inactive) in test [4] (setting [7]); 64% (inactive) and -4% (inactive) in test [4] (setting [8]); 54.9% (inactive) and 89.1% (active) in test [4] (at 50.0 µM). In addition, the growth inhibition in test [5] (setting [7]) was 48% (inactive) and 50% (inactive); in test [5] (setting [8]) it was 80% (active) and 28% (inactive); in test [5] (at 50.0 µM), 12.4% (inactive) and 84.8% (active); in test [6] (setting [7]) it was -9% (inactive) and 17% (inactive); in test [6] (setting [8]) it was -10% (inactive) and -3% (inactive); in test [6] (at 50.0 µM), 57.5% (inactive) and 85.9% (active).

With `COc1ccc(/C=C2\CCCC(CN(C)C)C2=O)cc1` (stereo unspecified), the growth inhibition in test [1] (setting [7]) was -1% (inactive); in test [1] (setting [8]), 8% (inactive); in test [1] (at 50.0 µM), 65.4% (inactive); in test [2] (setting [7]), -20% (inactive); in test [2] (setting [8]) it was 13% (inactive); in test [2] (at 50.0 µM) it was 78.8% (active). In addition, the growth inhibition in test [3] (setting [7]) was -31% (inactive); in test [3] (setting [8]), -3% (inactive); in test [3] (at 50.0 µM), 86.2% (active); in test [4] (setting [7]), -32% (inactive); in test [4] (setting [8]), 9% (inactive); in test [4] (at 50.0 µM), 57.4% (inactive). The growth inhibition in test [5] (setting [7]) is -48% (inactive); in test [5] (setting [8]) it was 23% (inactive); in test [5] (at 50.0 µM) it was 81.8% (active); in test [6] (setting [7]), -22% (inactive); in test [6] (setting [8]), 5% (inactive); in test [6] (at 50.0 µM) it was 84.7% (active).

As to `Cn1c2nc3ccccc3c-2cc2ccccc21`, the growth inhibition was 44% (inactive) in test [1] (setting [7]); 85% (active) in test [1] (setting [8]); 84% (active) and 85.2% (active) in test [1] (at 50.0 µM); 27% (inactive) in test [2] (setting [7]); 75% (active) in test [2] (setting [8]); 77.8% (active) and 71.2% (active) in test [2] (at 50.0 µM). For the same compound, the growth inhibition is 38% (inactive) in test [3] (setting [7]); 83% (active) in test [3] (setting [8]); 70% (inactive) and 68.5% (inactive) in test [3] (at 50.0 µM); 41% (inactive) in test [4] (setting [7]); 74% (active) in test [4] (setting [8]); 60.5% (inactive) and 59.4% (inactive) in test [4] (at 50.0 µM). Besides, the growth inhibition in test [5] (setting [7]) was 30% (inactive); in test [5] (setting [8]), 83% (active); in test [5] (at 50.0 µM) it was 70.8% (active) and 68.2% (inactive); in test [6] (setting [7]) it was 48% (inactive); in test [6] (setting [8]), 83% (active); in test [6] (at 50.0 µM), 76.7% (active) and 72.6% (active).

For the compound `O=C1C=CC(=O)N1c1ccc(N=Nc2ccccc2)cc1`, the growth inhibition in test [1] (setting [7]) was 97% (active); in test [1] (setting [8]), 99% (active); in test [1] (at 50.0 µM), 86.2% (active) and 7.45% (inactive); in test [2] (setting [7]), 99% (active); in test [2] (setting [8]) it was 99% (active); in test [2] (at 50.0 µM) it was 86.2% (active) and -13.1% (inactive). Moreover, the growth inhibition was 99% (active) in test [3] (setting [7]); 91% (active) in test [3] (setting [8]); 89.7% (active) and 21.8% (inactive) in test [3] (at 50.0 µM); 98% (active) in test [4] (setting [7]); 92% (active) in test [4] (setting [8]); 87.2% (active) and 20.6% (inactive) in test [4] (at 50.0 µM). The growth inhibition in test [5] (setting [7]) was 99% (active); in test [5] (setting [8]) it was 91% (active); in test [5] (at 50.0 µM), 87% (active) and 5.75% (inactive); in test [6] (setting [7]), 98% (active); in test [6] (setting [8]), 99% (active); in test [6] (at 50.0 µM) it was 85.5% (active) and 5.9% (inactive).
